Here are results for twelve compounds from PubChem BioAssay.

Assay [1] concerns the target Toll-like receptor 9 (Homo sapiens) (UniProt Q9NR96). Nature of the assay: disruptors of TLR9 binding to MyD88 – cell-based, CHO, BLA complementation, fluorescence, triplicate, confirmation (AID 540250;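 active = mean inhibition across three repeats above about 21% taken from the earlier screen, limit read from the data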;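 also: blue over green emission ratio reports constitutive TLR9 MyD88 association via BLA complementation; 0% = DMSO vehicle wells and 100% = clavulanate BLA inhibitor wells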). The following applies: CCF4 FRET ratio, at 4.98 µM, stronger effect = higher value.
A short description of assay [2]: BLA reporter readout interference – cell-based, fluorescence, artefact control for TLR9-MyD88 binding inhibitor project (AID 540251).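 Also: counterscreen of TLR9-MyD88 hits on CMV-driven BLA in CHO-K1 cells; 0% = DMSO alone and 100% = clavulanate blocking BLA; higher means less blue over green ratio so more BLA blockade.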 Conditions: CHO-BLA cells, CCF4 FRET ratio, at 4.98 µM, stronger effect = higher value.
Assay [3] can be described thus: CHO cell viability loss – luminescence, single concentration, cytotoxicity control for TLR9-MyD88 binding inhibitor project (AID 588336; in the data active = inhibition above about 11%). The following applies: TLR9-MyD88 CHO cells cytotoxicity, at 4.98 µM, stronger effect = higher value.
The target of assay [4] is Receptor-interacting serine/threonine-protein kinase 2 (Homo sapiens) (UniProt O43353). Nature of the assay: inhibitors of RIPK2 association with NOD2 – fluorescence, CHO cells, BLA complementation, triplicate, confirmation (AID 624370;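 active = mean inhibition across replicates above a set limit taken from the earlier primary screen, cut at about 21% in these data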;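 also: 0% = DMSO-only wells and the high end = clavulanate BLA-blocked wells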). Conditions: CCF4 FRET, at 4.98 µM, stronger effect = higher value.
The nature of assay [5]: BLA reporter readout interference – cell-based, CHO-K1 CMV-bla, CCF4 FRET, fluorescence, artefact control for NOD2-RIPK2 interaction inhibitor project, confirmation (AID 624371;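 active = mean inhibition above the low-control mean inhibition plus three low-control SD, cut at about 11% in these data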;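 also: 0% = DMSO only wells and 100% = clavulanate high control wells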). Conditions: CCF4 FRET ratio, counterscreen, at 4.98 µM, stronger effect = higher value.
Assay [6] has as its target Serine protease HTRA1 (Homo sapiens) (UniProt Q92743). Nature of the assay: confirming inhibition of human HTRA1 – biochemical, fluorescence polarization, confirmation (AID 540248;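 active = mean inhibition over three repeats above a set limit taken from the earlier primary screen, cut at about 37% in these data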;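 also: 0% = HTRA1 with DMSO and 100% = wells lacking HTRA1; inhibitors block probe binding so polarization drops and inhibition rises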). Conditions: recombinant HTRA1, FP-rhodamine activity-based probe, at 5.96 µM, stronger effect = higher value.
Assay [7] is described as follows: BSA probe fluorescence interference – biochemical, TAMRA-labeled BSA, counter-screen for TCR-CD3 interaction inhibitor project (AID 652035; in the data active = inhibition above about 23%;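 also: 0% = buffer low control and 100% = reference high control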). The following applies: TAMRA-labeled BSA probe fluorescence counterscreen; at 9.4 µM; stronger effect = higher value.
Assay [8] concerns T-cell receptor (TCR)-CD3 interaction, human. Nature of the assay: blockers of TCR binding to CD3 – biochemical, fluorescence, TAMRA-labeled TCR probe, confirmation (AID 652036; in the data active = inhibition above about 19%). Conditions: TAMRA-labeled TCR probe fluorescence binding assay; at 9.4 µM; stronger effect = higher value.
Assay [9] addresses Photoreceptor-specific nuclear receptor (Homo sapiens) (UniProt Q9Y5X4). Nature of the assay: retest of NR2E3-NCOR disrupting agonists – cell-based, luminescence, CHO-S two-hybrid, confirmation (AID 624378;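 active = average inhibition above a cutoff equal to the mean inhibition of all tested compounds plus one SD, cut at about 70% in these data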;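 also: 0% = DMSO in NR2E3 cells and 100% = DMSO in cells lacking NR2E3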). The following applies: CHO-S mammalian two-hybrid NR2E3-NCOR, luciferase luminescence; at 3.98 µM; stronger effect = higher value.
Assay [10] can be described thus: nonselective effects on VP16 transactivation – cell-based, luminescence, CHO-S, high throughput, counter-screen for NR2E3 agonist project, confirmation (AID 624379;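 active = mean inhibition above a cutoff equal to the average over all tested compounds plus one standard deviation, cut at about 70% in these data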;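 also: 0% = DMSO with VP16-transfected cells and 100% = DMSO with cells lacking VP16; higher means less reporter light so more repression of VP16 activity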). Conditions: CHO-S GAL4-VP16 luciferase reporter, at 3.98 µM, stronger effect = higher value.
Assay [11] has as its target (Lyso)-N-acylphosphatidylethanolamine lipase (Mus musculus) (UniProt Q8VD66). Nature of the assay: mouse ABHD4 hydrolase blockers, triplicate – biochemical, fluorescence polarization, confirmation (AID 720658;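 active = mean inhibition across replicates above the hit cutoff set in the primary screen, cut at about 30% in these data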;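 also: 0% = wild-type ABHD4 with DMSO and 100% = catalytically dead S159A mutant with DMSO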). The following applies: purified mABHD4, FP-Rh probe fluorescence polarization; at 8.92 µM; stronger effect = higher value.
The nature of assay [12]: StAR promoter reporter inhibitors, counter-screen for LRH-1 inverse agonist project, cell-based, luminescence, high throughput (AID 651611; in the data active = inhibition above about 28%). Conditions: StAR promoter luciferase reporter counterscreen, at 3.6 µM, stronger effect = higher value.
Assay [13] concerns the target Nuclear receptor subfamily 5 group A member 2 (Homo sapiens) (UniProt O00482). Nature of the assay: NR5A2 activity suppression in reporter cells – cell-based, luminescence, confirmation (AID 651613; in the data active = inhibition above about 42%;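 also: HEK293T cells co-transfected with LRH-1 and StAR promoter luciferase reporter; 0% = vehicle wells and 100% = parental cells lacking receptor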). The following applies: cell-based LRH-1 luciferase reporter, inverse agonism; at 3.6 µM; stronger effect = higher value.
The target in assay [14] is Steroidogenic factor 1 (Homo sapiens) (UniProt Q13285). Nature of the assay: inverse agonism at SF1 nuclear receptor – cell-based, luminescence, high throughput, counter-screen for LRH-1 inverse agonist project (AID 651614; in the data active = inhibition above about 44%;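 also: cells cotransfected with StAR promoter reporter and SF1 expression vector; 0% = vehicle on cells with receptor and 100% = vehicle on cells lacking receptor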). Conditions: cell-based SF1 luciferase reporter, at 3.6 µM, stronger effect = higher value.
The nature of assay [15]: compounds suppressing VP16-driven luciferase signal – cell-based, luminescence, high throughput, counter-screen for LRH-1 inverse agonist project (AID 651615; in the data active = inhibition above about 33%). Conditions: Gal4-VP16 luciferase reporter cells, at 3.6 µM, stronger effect = higher value.
A short description of assay [16]: VP16-driven transactivation reporter suppression – cell-based, luminescence, HEK293, counter-screen for COUP-TFII antagonist project (AID 687007; in the data active = inhibition above about 13%). The following applies: HEK293 Gal4-VP16 luciferase reporter, at 8.5 µM, stronger effect = higher value.
The target in assay [17] is COUP transcription factor 2 (Homo sapiens) (UniProt P24468). In words: retest of COUP-TFII reporter suppressors – cell-based, luciferase reporter, HEK293, triplicate, confirmation (AID 687008;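 active = mean inhibition over three repeats above a set limit taken from the earlier primary screen, cut at about 38% in these data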;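 also: 100% = cells given the luciferase reporter alone without the COUP-TF2 vector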). The following applies: HEK293 NGFI-A luciferase reporter, luminescence; at 8.5 µM; stronger effect = higher value.

A number with no mark means an inactive call. Some of the results follow. The source made the active and inactive calls.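 The calls were made as follows, unless noted: active = mean inhibition above a 50% cutoff; inactive = the rest.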

Receptor-interacting serine/threonine-protein kinase 2 (Homo sapiens), sequence (O43353 whole entry, looked up): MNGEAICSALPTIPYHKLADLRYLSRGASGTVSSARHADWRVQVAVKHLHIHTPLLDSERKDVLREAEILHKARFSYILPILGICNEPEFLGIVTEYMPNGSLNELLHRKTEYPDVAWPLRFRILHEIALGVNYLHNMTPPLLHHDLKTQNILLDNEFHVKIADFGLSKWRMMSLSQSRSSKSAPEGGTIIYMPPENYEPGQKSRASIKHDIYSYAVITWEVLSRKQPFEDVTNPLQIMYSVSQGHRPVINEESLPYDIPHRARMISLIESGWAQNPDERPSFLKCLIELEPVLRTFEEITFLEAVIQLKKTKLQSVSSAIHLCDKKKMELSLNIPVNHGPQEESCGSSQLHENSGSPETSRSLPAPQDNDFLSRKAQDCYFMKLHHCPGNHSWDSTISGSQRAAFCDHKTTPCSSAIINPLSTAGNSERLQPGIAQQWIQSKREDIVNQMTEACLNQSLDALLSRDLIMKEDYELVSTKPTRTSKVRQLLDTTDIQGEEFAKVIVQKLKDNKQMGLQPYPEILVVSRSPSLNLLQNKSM
Toll-like receptor 9 (Homo sapiens), sequence (Q9NR96 whole entry, looked up): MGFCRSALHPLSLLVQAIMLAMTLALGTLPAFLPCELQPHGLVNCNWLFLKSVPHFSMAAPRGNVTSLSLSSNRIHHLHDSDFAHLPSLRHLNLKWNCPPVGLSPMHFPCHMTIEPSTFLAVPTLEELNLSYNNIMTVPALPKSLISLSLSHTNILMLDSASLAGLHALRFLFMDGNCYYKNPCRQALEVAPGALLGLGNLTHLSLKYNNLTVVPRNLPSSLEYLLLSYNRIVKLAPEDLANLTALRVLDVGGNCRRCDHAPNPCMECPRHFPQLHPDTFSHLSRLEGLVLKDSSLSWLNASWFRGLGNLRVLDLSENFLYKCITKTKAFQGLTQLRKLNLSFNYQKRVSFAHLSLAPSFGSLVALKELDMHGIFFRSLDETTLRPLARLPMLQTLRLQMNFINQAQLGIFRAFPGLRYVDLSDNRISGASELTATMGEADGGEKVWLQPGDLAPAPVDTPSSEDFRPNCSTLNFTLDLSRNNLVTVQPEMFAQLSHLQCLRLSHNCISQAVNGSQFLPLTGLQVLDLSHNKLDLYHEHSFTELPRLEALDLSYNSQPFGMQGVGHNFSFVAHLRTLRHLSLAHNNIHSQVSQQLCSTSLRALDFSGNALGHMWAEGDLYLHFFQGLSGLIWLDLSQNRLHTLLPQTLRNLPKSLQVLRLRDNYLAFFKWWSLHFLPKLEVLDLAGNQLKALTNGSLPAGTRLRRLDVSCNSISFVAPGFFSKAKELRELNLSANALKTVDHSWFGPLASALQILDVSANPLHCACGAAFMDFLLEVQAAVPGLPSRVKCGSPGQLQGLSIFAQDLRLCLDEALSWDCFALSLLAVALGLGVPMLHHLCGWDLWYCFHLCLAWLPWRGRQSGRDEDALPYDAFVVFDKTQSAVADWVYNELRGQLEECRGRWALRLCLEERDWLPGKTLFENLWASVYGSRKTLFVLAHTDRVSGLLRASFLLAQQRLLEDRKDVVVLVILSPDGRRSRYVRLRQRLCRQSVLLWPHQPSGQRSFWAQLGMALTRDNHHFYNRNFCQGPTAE
Steroidogenic factor 1 (Homo sapiens), sequence (Q13285 whole entry, looked up, the tested form may be a part): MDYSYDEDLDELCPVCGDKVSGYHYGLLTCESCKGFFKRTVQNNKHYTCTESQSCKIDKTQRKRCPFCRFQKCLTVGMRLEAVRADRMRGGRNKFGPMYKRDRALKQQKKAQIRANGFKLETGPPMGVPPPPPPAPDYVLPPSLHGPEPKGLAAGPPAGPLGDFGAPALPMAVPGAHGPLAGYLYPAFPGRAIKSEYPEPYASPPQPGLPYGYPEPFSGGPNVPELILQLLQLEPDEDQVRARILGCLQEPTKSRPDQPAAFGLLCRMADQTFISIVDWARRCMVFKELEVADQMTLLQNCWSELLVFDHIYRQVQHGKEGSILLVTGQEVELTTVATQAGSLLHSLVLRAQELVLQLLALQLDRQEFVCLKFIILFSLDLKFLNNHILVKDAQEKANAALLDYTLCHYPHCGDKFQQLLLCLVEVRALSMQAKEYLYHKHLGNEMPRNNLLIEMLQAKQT
COUP transcription factor 2 (Homo sapiens), sequence (P24468 whole entry, looked up): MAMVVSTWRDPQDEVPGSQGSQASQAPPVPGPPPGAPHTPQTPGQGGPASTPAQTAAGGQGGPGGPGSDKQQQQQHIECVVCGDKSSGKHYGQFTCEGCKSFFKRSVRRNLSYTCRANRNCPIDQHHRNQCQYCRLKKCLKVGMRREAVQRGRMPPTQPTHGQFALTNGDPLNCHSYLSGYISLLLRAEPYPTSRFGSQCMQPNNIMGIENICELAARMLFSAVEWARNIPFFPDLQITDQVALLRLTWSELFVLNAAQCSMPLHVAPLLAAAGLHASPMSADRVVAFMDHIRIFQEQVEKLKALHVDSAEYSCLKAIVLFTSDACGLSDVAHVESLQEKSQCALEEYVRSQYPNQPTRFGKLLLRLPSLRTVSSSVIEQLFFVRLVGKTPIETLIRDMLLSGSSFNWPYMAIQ
Photoreceptor-specific nuclear receptor (Homo sapiens), sequence (Q9Y5X4 whole entry, looked up): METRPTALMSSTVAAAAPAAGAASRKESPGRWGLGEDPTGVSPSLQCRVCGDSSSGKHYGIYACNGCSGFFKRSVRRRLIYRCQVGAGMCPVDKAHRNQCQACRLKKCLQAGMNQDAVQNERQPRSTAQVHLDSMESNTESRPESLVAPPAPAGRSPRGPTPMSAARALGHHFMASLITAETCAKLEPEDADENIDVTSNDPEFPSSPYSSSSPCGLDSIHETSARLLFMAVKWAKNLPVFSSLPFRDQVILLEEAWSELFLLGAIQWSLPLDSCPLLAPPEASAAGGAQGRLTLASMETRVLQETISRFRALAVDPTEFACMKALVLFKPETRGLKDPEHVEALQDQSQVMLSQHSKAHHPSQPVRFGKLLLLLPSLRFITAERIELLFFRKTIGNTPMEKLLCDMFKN
Nuclear receptor subfamily 5 group A member 2 (Homo sapiens), sequence (O00482 whole entry, looked up): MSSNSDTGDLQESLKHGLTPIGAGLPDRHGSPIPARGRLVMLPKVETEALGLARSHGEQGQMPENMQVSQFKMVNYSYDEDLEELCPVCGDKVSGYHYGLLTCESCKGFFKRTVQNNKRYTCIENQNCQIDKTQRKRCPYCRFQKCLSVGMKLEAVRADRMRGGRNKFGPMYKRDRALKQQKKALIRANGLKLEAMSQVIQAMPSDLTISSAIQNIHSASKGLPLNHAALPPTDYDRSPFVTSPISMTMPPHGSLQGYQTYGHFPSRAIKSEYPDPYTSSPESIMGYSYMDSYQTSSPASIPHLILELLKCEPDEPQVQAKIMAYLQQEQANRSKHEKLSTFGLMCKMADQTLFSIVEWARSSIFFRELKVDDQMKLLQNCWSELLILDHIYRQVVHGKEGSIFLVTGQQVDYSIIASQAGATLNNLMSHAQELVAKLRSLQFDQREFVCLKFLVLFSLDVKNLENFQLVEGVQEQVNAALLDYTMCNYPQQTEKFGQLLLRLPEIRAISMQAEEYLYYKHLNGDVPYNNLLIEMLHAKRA
(Lyso)-N-acylphosphatidylethanolamine lipase (Mus musculus), sequence (Q8VD66 whole entry, looked up): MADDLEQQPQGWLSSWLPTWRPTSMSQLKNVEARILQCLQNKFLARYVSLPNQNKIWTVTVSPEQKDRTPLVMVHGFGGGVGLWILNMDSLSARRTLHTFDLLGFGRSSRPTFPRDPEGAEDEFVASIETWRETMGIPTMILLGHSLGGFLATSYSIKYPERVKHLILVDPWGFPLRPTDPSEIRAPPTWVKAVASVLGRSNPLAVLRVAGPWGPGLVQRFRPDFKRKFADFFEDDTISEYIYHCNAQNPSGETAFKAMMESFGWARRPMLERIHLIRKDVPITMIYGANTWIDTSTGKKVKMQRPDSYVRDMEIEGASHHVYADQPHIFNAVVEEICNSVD

Take `O=[N+]([O-])c1ccc(N/N=C/c2ccccc2)cc1`: the inhibition in assay [1] was 13.7%; in [2], 10.7%; in assay [3], 3.89%; in [4] it was 17.7%; in [5] it was 20% (active).
Take `COc1ccc(-c2nn(-c3ccccc3)cc2/C=N/Nc2ccccn2)cc1OC`: the inhibition was 2.6% in assay [1], 2.28% in [2] and 4.63% in assay [3].
On to `CCN1CCN(C(c2cccnc2)c2cc(Cl)c3cccnc3c2O)CC1` (configuration not stated), for which, in [6], the inhibition was 67.8% (active).
Consider `NS(=O)(=O)c1ccc(NC(=O)COC(=O)c2c3c(nc4ccccc24)/C(=C\c2ccc4c(c2)OCO4)CCC3)cc1`, for which the inhibition is 17.9% in [1]; 22.2% in assay [2]; 0.35% in [3]; 5.98% in assay [7]; 15.7% in assay [8].
Regarding `COc1cnc(-c2ccccn2)nc1Oc1ccc(C(C)(C)C)cc1`, the inhibition in assay [6] was 53.5% (active); in [9], 28.4%; in assay [10] it was 13.6%.
Consider `COc1ccccc1C1=Nc2cccc3cccc(c23)N1`, for which the inhibition in assay [6] is 67.4% (active); in assay [11] it was 60.5% (active).
For the compound `COc1ccc(-c2cc(C(F)(F)F)nc(S(C)(=O)=O)n2)cc1OC`, the inhibition was 28.8% (active) in assay [1]; 5.84% in assay [2]; 85.2% (active) in assay [3]; 42.1% (active) in [4]; 14.4% (active) in [5].
In the case of `COc1cccc2c1C(=O)c1c(O)c3c(c(O)c1C2=O)CC(O)(C(C)=NNC(=O)c1ccc(Cl)c(Cl)c1)CC3OC1CC(N)C(O)C(C)O1` (configuration not stated), the inhibition is 69.6% (active) in assay [6]; 72.7% (active) in assay [12]; 75.1% (active) in [13]; 94.8% (active) in assay [14]; 65.9% (active) in [15]; 159% (active) in [7]. In addition, the inhibition in [8] is 126% (active); in [16], 41.2% (active); in [17], 32.5%.
With `Oc1ccc2ccc3cccc[n+]3c2c1`, the inhibition in assay [1] was 11.3%; in [2], 11.8%; in [3], 5.09%; in assay [4] it was 36.5% (active); in assay [5], 32.6% (active).
With `CCOc1ccc(C2=CC(c3ccccc3)n3ncnc3N2)cc1` (configuration not stated), the inhibition is -2.09% in assay [1], -1.41% in [2] and -1.28% in assay [3].
Regarding `O=[N+]([O-])c1c(NCCO)cc(Sc2nc3ccccc3s2)c2nonc12`, the inhibition in assay [1] is 71.1% (active); in [2], 17.3%; in [3] it was 98.7% (active).
Consider `CC(=N\NC(=O)c1cc(Br)ccc1O)/C(=N/O)C(=O)Nc1ccccc1`, for which the inhibition in assay [6] is 55.9% (active); in [7], -21.4%; in [8], 16.5%.
